This is an account of results in PubChem BioAssay.

Active and inactive are the calls of the source. Unless noted, the rule behind the calls is not given here.

Assay [1] is described as follows: compounds binding Alexa647 anti-His antibody – biochemical, small-molecule microarray, 635 nm fluorescence, artefact control for SMM control protein annotation, primary screen (AID 1128).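 Note: score merges feature fluorescence with signal-to-noise for each printed compound spot.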 Conditions: higher = more signal.
The subject of assay [2] is Human papillomavirus type 1a E7 protein (residues 1-88). Put plainly: HPV1a E7 small-molecule binders, primary screen, biochemical, small-molecule microarray, residues 1-88, 635 nm (AID 1129). Conditions: small-molecule microarray binding, fluorescence 635 nm; higher = more signal.
Assay [3] concerns the target Focal adhesion kinase 1 (Homo sapiens) (UniProt Q05397). The assay can be described thus: PTK2 protein binding on printed compound slides – biochemical, small-molecule microarray, 635/667 nm fluorescence, BSA, DTT, primary screen (AID 1130).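 Note: composite of spot emission at 667 nm and signal to noise over triplicate slides.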 Conditions: 635 nm fluorescence, higher = more signal.
Assay [4] has as its system Fibrinogen (Alexa647-labelled). The assay can be described thus: Alexa647-fibrinogen binding to printed small molecules – biochemical, small-molecule microarray, 635/667 nm fluorescence, artefact control for SMM control-protein annotation, profiling panel (AID 1131).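 Note: z-score merges 667 nm fluorescence with per-spot signal-to-noise over triplicate slides.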 Conditions: fibrinogen-A647 binding fluorescence, higher = more signal.
The target in assay [5] is Follistatin (Homo sapiens) (UniProt P19883). Put plainly: FST protein binding to printed compounds – biochemical, small-molecule microarray, 635/667 nm fluorescence, primary screen (AID 1132). Conditions: 635 nm fluorescence, higher = more signal.
Sequence of Follistatin (Homo sapiens) (P19883 whole entry, looked up): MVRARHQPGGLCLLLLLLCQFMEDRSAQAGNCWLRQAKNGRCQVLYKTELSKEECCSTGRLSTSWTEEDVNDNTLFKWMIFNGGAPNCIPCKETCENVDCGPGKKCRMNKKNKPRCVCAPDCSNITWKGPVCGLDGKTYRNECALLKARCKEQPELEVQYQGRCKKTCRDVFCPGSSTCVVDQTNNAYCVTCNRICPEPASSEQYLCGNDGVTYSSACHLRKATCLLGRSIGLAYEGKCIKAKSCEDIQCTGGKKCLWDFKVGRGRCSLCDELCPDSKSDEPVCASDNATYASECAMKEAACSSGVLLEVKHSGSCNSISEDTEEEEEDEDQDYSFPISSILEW
In assay [6] the target is Fibroblast growth factor 2 (Homo sapiens) (UniProt P09038). Put plainly: basic fibroblast growth factor binding to printed compounds – biochemical, small-molecule microarray, 635/667 nm fluorescence, primary screen (AID 1133). Conditions: FGF2, fluorescence 635/667, higher = more signal.
Sequence of Fibroblast growth factor 2 (Homo sapiens) (P09038 whole entry, looked up): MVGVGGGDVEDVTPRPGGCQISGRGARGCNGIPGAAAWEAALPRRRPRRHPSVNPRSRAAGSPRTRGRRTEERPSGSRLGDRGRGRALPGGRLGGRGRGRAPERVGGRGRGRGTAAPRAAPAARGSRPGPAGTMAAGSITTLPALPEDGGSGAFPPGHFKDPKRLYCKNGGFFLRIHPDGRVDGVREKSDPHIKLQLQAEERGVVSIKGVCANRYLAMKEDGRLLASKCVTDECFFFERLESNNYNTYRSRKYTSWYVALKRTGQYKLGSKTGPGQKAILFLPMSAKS
Assay [7] in a line: JC-1 mitochondrial potential readout, lung cancer cells – cell-based, A549, JC-1 fluorescence, basal, 24 h, 100 nL, profiling panel (AID 1138).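 Note: A549 lung adenocarcinoma cells under basal conditions with no added stimulus; test concentration not given here.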 Conditions: higher = more signal.
A further assay has as its system Lefty1. Put plainly: Lefty1 protein binding to printed compounds – biochemical, small-molecule microarray, 635/667 nm fluorescence, primary screen (AID 1139). Conditions: fluorescence 635/667, higher = more signal.
Assay [8] deals with wheat germ agglutinin (Triticum aestivum), Alexa647-labelled. Put plainly: Alexa647-WGA lectin binding to printed small molecules – biochemical, small-molecule microarray, 635/667 nm fluorescence, artefact control for SMM control-protein annotation, profiling panel (AID 1140).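 Note: score merges 667 nm feature emission with signal to noise over triplicate slides.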 Conditions: WGA-A647 binding, 635 nm fluorescence, higher = more signal.
Assay [9] has as its target Luciferin 4-monooxygenase (Photinus pyralis) (UniProt P08659). Put plainly: inhibition of purified Photinus pyralis luciferase – biochemical, luminescence, purified enzyme, 2006 set, primary screen (AID 1141).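 Note: cell-free assay with purified firefly luciferase at 100 ng per well in PBS; test concentration not given here.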 Conditions: purified firefly luciferase, SteadyGlo luminescence, 30 min; higher = more signal, called active from +8 up or from −8 down.
Assay [10] deals with Wnt5a (protein binding on small-molecule microarray). The assay can be described thus: small molecules binding Wnt5a protein – biophysical, small-molecule microarray, 635/667 nm fluorescence, primary screen (AID 1142).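 Note: fluorescence read at 667 nm with signal to noise per printed feature.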 Conditions: 635 nm fluorescence, higher = more signal.
A short description of assay [11]: ATP-based viability of Huh7 replicon cells – cell-based, CellTiter-Glo luminescence, basal, 48 h, cytotoxicity control for HCV replication inhibitor project, primary screen (AID 1143).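 Note: Huh7 hepatoma cells carrying a hepatitis C replication reporter with no stimulus; test concentration not given here.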 Conditions: higher = more signal, called active from +8 up or from −8 down. For orientation: Replicon systems follow genome replication, usually without infectious particles.
Assay [12] in a line: Pseudomonas biofilm growth suppression – PAO1 strain, BacTiter-Glo luminescence, LB-PBS, primary screen (AID 1144). Conditions: P. aeruginosa PAO1 biofilm, 12 h, higher = more signal.
Assay [13] is described as follows: basal CRE-LacZ reporter activity in PC12 – cell-based, unstimulated, primary screen (AID 1145). Conditions: no forskolin, luminescence, 4.5 h, higher = more signal, called active from +8 up or from −8 down.
The nature of assay [14]: forskolin-driven CRE-LacZ activity in PC12 – cell-based, CRE-LacZ reporter, forskolin-stimulated, primary screen (AID 1146).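 Note: PC12 cells with 6xCRE LacZ reporter stimulated by forskolin 10 µM; beta-galactosidase reporter signal reflecting CREB driven transcription.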 Conditions: luminescence, 4.5 h, higher = more signal, called active from +8 up or from −8 down.
For assay [15], the target named is Streptavidin (Streptomyces avidinii) (UniProt P22629). Put plainly: compounds binding control protein streptavidin – biophysical, small-molecule microarray, 635/667 nm fluorescence, artefact control for SMM compound annotation, primary screen (AID 1147).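 Note: signal reflects streptavidin binding to arrayed compounds as a control protein.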 Conditions: higher = more signal.
Sequence of Streptavidin (Streptomyces avidinii) (P22629 whole entry, looked up): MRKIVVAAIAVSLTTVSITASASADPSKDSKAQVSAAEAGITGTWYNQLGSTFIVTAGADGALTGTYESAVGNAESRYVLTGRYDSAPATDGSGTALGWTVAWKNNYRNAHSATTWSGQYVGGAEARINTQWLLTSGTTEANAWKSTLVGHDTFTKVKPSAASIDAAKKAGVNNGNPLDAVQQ
The nature of assay [16]: probe aInhba binding on compound microarray – biochemical, small-molecule microarray, 635/667 nm fluorescence, primary screen (AID 1148).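 Note: score merges 667nm spot fluorescence with signal-to-noise for antibody binding to printed compounds.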 Conditions: higher = more signal.
For assay [17], the target named is Torsin-1A (Homo sapiens) (UniProt O14656). The assay can be described thus: TOR1A wild-type binding on microarray – cell lysate, small-molecule microarray, lysate, 635/667 nm, primary screen (AID 1149). Conditions: COS7 hTOR1A-WT lysate, 635 nm fluorescence, higher = more signal.
Sequence of Torsin-1A (Homo sapiens) (O14656 whole entry, looked up): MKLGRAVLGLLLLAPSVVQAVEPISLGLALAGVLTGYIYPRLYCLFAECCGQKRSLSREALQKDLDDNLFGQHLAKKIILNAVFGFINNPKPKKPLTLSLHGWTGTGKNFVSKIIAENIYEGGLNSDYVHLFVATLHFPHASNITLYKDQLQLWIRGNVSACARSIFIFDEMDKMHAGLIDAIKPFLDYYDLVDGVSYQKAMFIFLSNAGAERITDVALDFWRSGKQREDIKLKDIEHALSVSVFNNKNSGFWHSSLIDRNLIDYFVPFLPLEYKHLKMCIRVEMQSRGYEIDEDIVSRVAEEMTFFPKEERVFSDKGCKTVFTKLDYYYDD
The target is the same in assay [18]. Put plainly: torsin A mutant lysate binding on microarrays – cell lysate, small-molecule microarray, COS7 lysate, 635/667 nm fluorescence, primary screen (AID 1150).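 Note: score pools 667 nm emission and signal to noise measuring lysate protein binding.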 Conditions: COS7 hTOR1A mutant lysate, 635 nm fluorescence, higher = more signal.
The subject of assay [19] is Sonic hedgehog protein (Shh). The assay can be described thus: Sonic hedgehog microarray binding compounds – biochemical, small-molecule microarray, 635/667 nm fluorescence, primary screen (AID 1151).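 Note: Shh protein binding to compounds spotted on small-molecule microarray slides; score combines spot fluorescence intensity with signal-to-noise across triplicate slides.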 Conditions: 635 nm fluorescence, higher = more signal.

Sequence of Luciferin 4-monooxygenase (Photinus pyralis) (P08659 whole entry, looked up): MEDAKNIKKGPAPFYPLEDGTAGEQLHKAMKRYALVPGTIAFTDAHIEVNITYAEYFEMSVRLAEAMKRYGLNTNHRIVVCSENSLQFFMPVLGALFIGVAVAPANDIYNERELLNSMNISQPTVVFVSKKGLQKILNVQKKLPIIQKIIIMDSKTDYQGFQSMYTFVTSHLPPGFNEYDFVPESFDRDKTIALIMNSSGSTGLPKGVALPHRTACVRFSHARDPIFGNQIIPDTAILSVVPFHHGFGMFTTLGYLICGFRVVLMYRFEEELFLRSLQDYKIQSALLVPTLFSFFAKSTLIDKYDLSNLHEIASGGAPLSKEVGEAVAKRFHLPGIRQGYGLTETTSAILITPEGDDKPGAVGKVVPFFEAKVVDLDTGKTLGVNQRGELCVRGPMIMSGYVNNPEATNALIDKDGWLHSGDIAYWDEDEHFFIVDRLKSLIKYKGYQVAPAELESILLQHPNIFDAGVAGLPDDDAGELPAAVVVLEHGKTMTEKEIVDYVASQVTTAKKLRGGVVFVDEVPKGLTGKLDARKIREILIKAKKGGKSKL
Sequence of Focal adhesion kinase 1 (Homo sapiens) (Q05397 whole entry, looked up): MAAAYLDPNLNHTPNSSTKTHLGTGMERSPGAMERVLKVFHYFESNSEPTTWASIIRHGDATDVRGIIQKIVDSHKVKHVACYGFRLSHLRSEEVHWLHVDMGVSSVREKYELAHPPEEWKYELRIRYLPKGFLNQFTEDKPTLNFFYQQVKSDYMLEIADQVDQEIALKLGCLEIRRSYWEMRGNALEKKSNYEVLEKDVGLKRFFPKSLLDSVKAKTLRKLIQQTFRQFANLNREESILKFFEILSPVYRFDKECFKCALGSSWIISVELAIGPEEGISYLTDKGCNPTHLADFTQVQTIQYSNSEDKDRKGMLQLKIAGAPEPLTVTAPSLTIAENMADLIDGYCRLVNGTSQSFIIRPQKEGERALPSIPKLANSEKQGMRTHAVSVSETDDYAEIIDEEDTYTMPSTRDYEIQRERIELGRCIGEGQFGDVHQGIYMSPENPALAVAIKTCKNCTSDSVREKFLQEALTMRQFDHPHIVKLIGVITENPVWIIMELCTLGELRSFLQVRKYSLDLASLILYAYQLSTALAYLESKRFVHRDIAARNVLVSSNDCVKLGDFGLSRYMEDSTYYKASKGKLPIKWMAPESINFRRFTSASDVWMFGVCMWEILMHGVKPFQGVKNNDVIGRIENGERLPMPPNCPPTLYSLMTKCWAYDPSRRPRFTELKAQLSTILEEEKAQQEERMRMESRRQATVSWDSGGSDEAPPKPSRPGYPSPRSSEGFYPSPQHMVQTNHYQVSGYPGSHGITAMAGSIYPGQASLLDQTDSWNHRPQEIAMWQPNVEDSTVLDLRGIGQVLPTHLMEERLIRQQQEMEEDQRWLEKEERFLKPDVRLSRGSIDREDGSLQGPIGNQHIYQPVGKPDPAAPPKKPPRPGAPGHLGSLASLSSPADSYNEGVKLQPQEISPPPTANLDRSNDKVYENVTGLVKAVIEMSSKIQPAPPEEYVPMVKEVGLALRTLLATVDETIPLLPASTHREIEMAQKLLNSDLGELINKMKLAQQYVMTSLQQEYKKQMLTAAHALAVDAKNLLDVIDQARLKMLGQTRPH

`C[C@]12C(=O)N(CCCCCCO)[C@@H]3C(=O)N(c4ccc(Cl)cc4)CC=CC31O[C@@H]1/C=C\CCCOC(=O)C12` (stereo not given in full): the composite z-score in [1] was 0.0039; in [2] it was -0.401; in assay [3], 0.657; in assay [4] it was -2.42; in [5] it was -0.448; in assay [6], -1.12. The composite z-score with Lefty1 is -0.408; in [8], 0.608; in assay [10], -0.143; in [15], -0.781; in assay [16], -0.104; in the assay with Torsin-1A (Homo sapiens) [17] it was -1.38. The composite z-score is -0.825 with Torsin-1A (Homo sapiens) [18] and 0.128 in [19]. Also, the z-score is 0.846 in assay [7]; -1.64 (inactive) in assay [9]; -0.0337 (inactive) in assay [11]; -1.5 (inactive) in assay [12]; 0.0686 (inactive) in [13]; -0.475 (inactive) in assay [14].
`C[C@]1(C(=O)NC2CC2)c2ccccc2C(=O)N(Cc2ccc(OC(F)(F)F)cc2)[C@H]1c1ccc(CO)cc1`: the composite z-score was -0.725 in assay [1]; 0.722 in assay [2]; 0.576 in [3]; -0.796 in [4]; -0.239 in assay [5]; 0.0672 in assay [6]. In addition, the composite z-score in the assay with Lefty1 is -0.858; in assay [8] it was -1.5; in assay [10], -0.0135; in [15], -0.825; in assay [16] it was 0.152; in the assay with Torsin-1A (Homo sapiens) [17] it was 0.398. In addition, the composite z-score in the assay with Torsin-1A (Homo sapiens) [18] was 0.398; in assay [19], -0.379. Further, the z-score in assay [7] was 1; in [9] it was 0.371 (inactive); in [11], -0.0474 (inactive); in assay [12], 0.244 (inactive); in assay [13], 1.64 (inactive); in assay [14], -0.103 (inactive).
In the case of `COC(=O)[C@@]1(Cc2ccc(OC)cc2)[C@H]2c3cc(C(=O)N(C)C)n(Cc4nc5ccccc5[nH]4)c3C[C@H]2CN1C(=O)c1ccccc1`, the composite z-score in assay [1] is 1.39; in assay [2], 1.26; in assay [3], 1.34; in [4], 0.991; in [5], 0.907; in [6], -0.295. Besides, the composite z-score in the assay with Lefty1 was -0.117; in assay [8] it was 1.35; in assay [10], 0.38; in [15] it was 1.12; in [16], 0.698; with Torsin-1A (Homo sapiens) [17], 0.314. Also, the composite z-score in the assay with Torsin-1A (Homo sapiens) [18] was 0.432; in assay [19], -0.388. The z-score in assay [7] is 1.95; in assay [9], 2.41 (inactive); in assay [11] it was -3.83 (inactive); in assay [12] it was 0.179 (inactive); in assay [13] it was -0.375 (inactive); in assay [14] it was -0.139 (inactive).
For the compound `CC(C)N1CC=CC23O[C@@H]4C=CCOC(=O)[C@@H]4[C@H]2C(=O)N(C(C)CO)[C@@H]3C1=O` (stereo not given in full), the composite z-score in [1] was -0.221; in assay [2], -0.915; in assay [3], -0.202; in assay [4], -0.179; in assay [5], -0.901; in assay [6], -0.678. Further, the composite z-score is -0.941 in the assay on Lefty1; -0.158 in [8]; -0.517 in assay [10]; -0.23 in assay [15]; -0.161 in [16]; -1.33 in the assay with Torsin-1A (Homo sapiens) [17]. For the same compound, the figures for the composite z-score (in the assay with Torsin-1A (Homo sapiens) [18]; in assay [19]) were -1.43 and -0.753, respectively. The z-score in assay [7] was -0.374; in [9], 0.169 (inactive); in assay [11], 0.394 (inactive); in assay [12], 0.995 (inactive); in [13] it was -0.619 (inactive); in [14] it was -0.544 (inactive).
Turning to `COc1cc(CO)cc(I)c1O[C@H]1C=C(C(=O)NCCO)C[C@@H](N(Cc2ccc(F)cc2)C(=O)C2CCCO2)[C@@H]1O` (stereo not given in full), the composite z-score in assay [1] is 0.608; in assay [2], 0.317; in [3] it was 0.079; in assay [4], 0.247; in assay [5] it was 0.34; in assay [6] it was 0.47. Also, the composite z-score in the assay with Lefty1 was -0.0522; in assay [8], 0.517; in assay [10] it was -0.212; in assay [15], -0.274; in assay [16] it was -0.227; in the assay with Torsin-1A (Homo sapiens) [17], -0.0326. Besides, the composite z-score with Torsin-1A (Homo sapiens) [18] is -0.0306; in [19], 0.399. In addition, the z-score in assay [7] was 1.46; in assay [9], -0.951 (inactive); in [11], -0.457 (inactive); in assay [12], -0.583 (inactive); in assay [13], 0.949 (inactive); in assay [14] it was -1.24 (inactive).
